# Data taken from PubChem BioAssay (NCI).
# This is part of a sample that, as a whole, favours compounds with a hit. Of some 83,000 tested, about 20% had one in any assay.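 Compound tested at a single concentration for 48 hours in 96-well plates; a percent growth value below 10 was scored as active.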 Unmarked numbers belong to inactive results. Activity calls are given as the source filed them.
# Test system: 786-0 renal
# Assay: NCI-60 one-dose screen, 48 h (100 = growth as untreated, 0 = no growth, -100 = all killed)
# Settings: 10 µM unless noted
row,SMILES,growth
1,C=C(CC(=O)OC)C(C)=O,106%
2,O=C1/C(=C\c2cn(CC(O)CN3CCCCC3)c3ccccc23)c2ccccc2N1c1c(Cl)cccc1Cl (stereo not drawn),-72.6% (active)
3,CC/C=C(\C)C(CCC)(CN=O)C(=O)OCC (stereo not drawn),104%
4,CN(C)C(=S)Sc1ccc([N+](=O)[O-])cc1[N+](=O)[O-],63.8%

# Test system: COLO 205 colon
# Assay: as above
# Settings: 10 µM unless noted
row,SMILES,growth
1,CC(C)C1=NOC(=O)C1=Cc1cn(-c2ccccc2)nc1-c1ccccc1,110%
2,CCN(CC)CCCNCc1cc(-c2ccccc2)nc2ccccc12,117%
3,CCOC(=O)CCC[P+](c1ccccc1)(c1ccccc1)c1ccccc1,71.6%
4,Cc1cccc(C[C@H](NC(=O)Nc2ccc(Cl)cc2F)C(=O)N[C@@H]2C(=O)N3C[C@H](O)C[C@H]3C(=O)N3CCN(C)C[C@H]3C(=O)N[C@@H](C)C(=O)N3C[C@H](C)C[C@H]3C(=O)O[C@H]2C)c1,11.2%
5,COc1cc(C)cc2oc3oc(=O)c(C(=O)c4cc5cc(Br)ccc5o4)cc3c(=O)c12,125%
6,COc1ccc(CC(C#N)c2ccc(Cl)cc2)cc1 (stereo not drawn),94%
7,Clc1ccc(/C=N/Nc2nc3ccccc3s2)c(Cl)c1,88.4%
8,Nc1nc(SCc2cccc([N+](=O)[O-])c2)c2[nH]cnc2n1,114%
9,COC(=O)[C@]12CCC(C)(C)C[C@H]1C1=CC[C@@H]3[C@@]4(C)C/C(=C/c5cccnc5)C(=O)C(C)(C)[C@@H]4CC[C@@]3(C)[C@]1(C)CC2,-46.2% [100 µM] (active)
